For 95 compounds, Potency results are on record in PubChem BioAssay AID651815 (National Center for Advancing Translational Sciences (NCATS), 2012).

SMILES strings stand for the structures. In all, about 2,100 compounds went through this assay and about 1,100 (52%) were called active. Not shown: some 29% with an inconclusive outcome. Calls follow the shape of the dose curve; as a rule, active = well fitted inhibition curve with a large enough effect; inconclusive = small, poorly fitted or top-dose-only effect; inactive = no such curve, though single readings can be large or run the other way. The set was probably picked from earlier hits. Some of the results follow.
Potency is read from the fitted curve at half-maximal effect.

The assay deals with DNA dC->dU-editing enzyme APOBEC-3F (Homo sapiens) (UniProt Q8IUX4). The assay can be described thus: qHTS for inhibitors of Vif-A3F interactions: Cherry picks counterscreen. Also: nearly all actives have a fitted effect of over 65% in size. To be noted: HeLa A3F-eYFP/Vif cells, eYFP fluorescence, 24 h; series mostly up to 46.1 µM. A digest of the protocol: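 Rescue of Vif-driven A3F-eYFP degradation read as cellular eYFP fluorescence after 24 h compound exposure (several concentrations) in stable HeLa cells; MG132 (2 mM stock) as positive control.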
DNA dC->dU-editing enzyme APOBEC-3F (Homo sapiens), sequence (Q8IUX4 whole entry, looked up): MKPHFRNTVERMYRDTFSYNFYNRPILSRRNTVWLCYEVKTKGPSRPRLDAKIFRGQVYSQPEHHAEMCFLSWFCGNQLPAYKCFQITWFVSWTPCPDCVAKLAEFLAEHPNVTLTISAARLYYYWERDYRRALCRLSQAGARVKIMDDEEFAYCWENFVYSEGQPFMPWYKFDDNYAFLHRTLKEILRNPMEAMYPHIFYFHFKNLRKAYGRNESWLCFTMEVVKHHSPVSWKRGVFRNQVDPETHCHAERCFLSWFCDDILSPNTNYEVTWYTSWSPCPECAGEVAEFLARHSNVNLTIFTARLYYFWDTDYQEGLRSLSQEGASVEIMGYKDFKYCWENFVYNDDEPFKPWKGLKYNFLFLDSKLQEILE
For the compound `O=C(NCc1ccccc1Cl)c1cccc2c1C(=O)c1ccc(-c3ccc(OC(F)(F)F)cc3)cc1S2(=O)=O`, the Potency was 16.4 µM (active).
With `O=C(N/N=C/c1cccc2ccccc12)c1cc2ccccc2o1`, the Potency is 7.9 µM (active).
In the case of `O=C(c1ccccc1)c1c2c(cc3sc4ccccc4[n+]13)-c1cccc3cccc-2c13`, the Potency was 17.7 µM (active).
On to `COc1ccccc1-c1cc(NC=O)c2ncc(-c3ccc(S(C)(=O)=O)cc3)n2c1`, for which the Potency was 5.59 µM (active).
For `S=C(Nc1cccc2ccccc12)NN1CCCCCC1`, the Potency entry is “inactive”.
The result for `COc1ccc(S(=O)(=O)NN(C)c2nc(C(F)(F)F)nc3ccccc23)cc1` reads 11.2 µM (active); that for `CC(=O)Nc1cccc(-c2ccnc3c2CC(C(=O)Nc2ccc4c(c2)OCO4)O3)c1` (stereo not given), 4.44 µM (active).
On to `N#C/C(=C\c1ccc(Cl)cc1)c1nc2ncccc2[nH]1`, for which the Potency was 15.8 µM (active).
For `COc1ccc(C2C(C#N)=C(N)Oc3cc(N)ccc32)cc1OC` (stereo not given), the Potency was 12.5 µM (active).
`CC(C)NC(=S)N/N=C1\CCCCc2ccccc21`: the Potency entry is “inactive”.
`CCOC(=O)c1c(C)sc(-c2c(-c3ccccc3)[nH]c3[nH]c(=O)[nH]c(=O)c23)c1O`: the Potency was 23.1 µM (active).
In the case of `CCCN1C(=O)C(Cc2nc3ccccc3c(=O)n2CC)c2cc(Br)ccc21` (stereo not given), the Potency result was “inactive”.
The figure for `CCCN1C(=O)S/C(=C\c2ccc(N3CCOCC3)o2)C1=O` is 3.96 µM (active); for `COc1ccccc1NC(=O)C1=C(C)Nc2nc3ccccc3n2C1c1cccs1` (stereo not given) it is 1.4 µM (active); for `CCCCN(C(=O)c1ccc([N+](=O)[O-])s1)c1c(N)n(CCCC)c(=O)[nH]c1=O` it is “inactive”.
In the case of `O=C(/C=C/c1ccco1)N1CCc2ccccc21`, the Potency entry is “inactive”.
For the compound `Cc1ccc(-c2cc(-c3ccco3)c3c(N)c(C(=O)NN)oc3n2)cc1`, the Potency is 14.6 µM (active).
Regarding `Oc1sc(C=Nc2ccccc2)c2ccccc12`, the Potency was 23.1 µM (active).
The entry for `COc1ccc(OC)c(NC(=O)Cn2cnc3onc(-c4ccc(Cl)cc4)c3c2=O)c1` is “inactive”; for `COc1cc(OC)cc(C(=O)N/N=C/c2ccc(OC)c(COc3ccc4ccccc4c3)c2)c1` it is 12.5 µM (active); for `CCC(C)Sc1cc(-c2nc3ccccn3c2NC2CCCCC2)ccc1OC` (stereo not given) it is “inactive”.
Take `O=[N+]([O-])c1ccc(C2=Nc3cc(Cl)ccc3OC2)cc1`: the Potency result was “inactive”.
As for `COc1ccc2c(Cl)c(C(=O)N/N=C3\CCCC(=O)C3)sc2c1`, the Potency is 17.7 µM (active).
As for `O=S(=O)(Nc1nc2ccccc2nc1N1CCN(c2ccccn2)CC1)c1ccc(Cl)cc1`, the Potency is 16.4 µM (active).
Regarding `N#C/C(=C\c1cccnc1)c1nc2ccccc2[nH]1`, the Potency was 14 µM (active).
For `Clc1ccc2c(c1)C(C1=NCCN1)c1ccccc1CS2` (stereo not given), the Potency is 3.14 µM (active).
On to `COc1ccc(NC(=O)CSc2ccc3c4c(cccc24)C(=O)c2ccccc2-3)cc1`, for which the Potency was 14.6 µM (active).
Take `CCOc1ccc(Cn2c3ccc(OC)cc3c3nc4ccccc4nc32)cc1`: the Potency is 18.4 µM (active).
Turning to `COc1cc2c(c(OC)c1OC)-c1ccc(N(C)CC(OC)OC)c(=O)cc1[C@@H](NC(C)=O)CC2`, the Potency was 1.12 µM (active).
On to `COc1ccc2c(C)cc(SCC#N)nc2c1`, for which the Potency was 16.4 µM (active).
Consider `CC[n+]1ccccc1/C=C/c1ccc(N(C)C)cc1`, for which the Potency is 23.1 µM (active).
In the case of `Cc1nc(-c2ccc(Cl)cc2)sc1C(=O)NN`, the Potency is 14 µM (active).
Turning to `O=C(N/N=C/c1ccc(Cl)cc1)c1cc(-c2cccnc2)nc2ccccc12`, the Potency is 4.44 µM (active).
The result for `COc1ccc(-n2c(O)c(/C=N/NS(=O)(=O)c3cc(C)ccc3C)c3ccccc3c2=O)cc1OC` reads 13 µM (active); that for `O=C(OCCC12CC3CC(CC(C3)C1)C2)c1ccc(NCc2cc(O)ccc2O)cc1`, 15.8 µM (active).
For `C/C(=N\Nc1nc(C)cc(-c2ccccc2)n1)c1ccc(F)cc1`, the Potency entry was “inactive”.
For `CN1CCc2c(sc(NC(=O)CSc3ccc(F)cc3)c2-c2nc3ccccc3s2)C1`, the Potency was 14.6 µM (active).
The result for `c1ccc2c(c1)nc(N1CCOCC1)c1nnnn12` reads 20.6 µM (active).
As for `Cc1ccc(CNC(=O)c2ccc3c(c2)NC(=O)C(CS(=O)(=O)Cc2cccc(C)c2)N3)cc1` (stereo not given), the Potency was 18.4 µM (active).
On to `COc1cccc(C(=O)N/N=C/C(Br)=C/c2ccccc2)c1`, for which the Potency is 2.8 µM (active).
In the case of `COc1cc(/C=C(\C#N)c2nc3ccccc3[nH]2)ccc1OCc1ccccc1F`, the Potency is 16.4 µM (active).
In the case of `COc1ccccc1NS(=O)(=O)c1cc([N+](=O)[O-])ccc1N/N=C/c1c(C)[nH]c2ccccc12`, the Potency was 3.96 µM (active).
In the case of `O=C(N/N=C/c1ccsc1)c1cc(-c2cccs2)nc2ccccc12`, the Potency was 15.8 µM (active).
With `COc1ccc(CN2C(=O)C(C)Nc3ncnc(N4CCc5ccccc5C4)c32)cc1` (stereo not given), the Potency is 2.8 µM (active).
Take `COC(=O)Nc1ccc(S(=O)(=O)N2CCCc3ccccc32)cc1`: the Potency was 5.59 µM (active).
The figure for `CC(C)CN(CC(C)C)S(=O)(=O)c1ccc(C(=O)Nc2sc3c(c2C(N)=O)CCN(C(C)C)C3)cc1` is 20.6 µM (active); for `CCOC(=O)CN1C(=O)S/C(=C/c2ccc(N3CCCCC3)o2)C1=O` it is 4.61 µM (active); for `CCN(CC)C(=O)c1sc2nc(-c3cccs3)cc(-c3ccc(Cl)cc3)c2c1N` it is 14 µM (active).
On to `c1ccc(N=NC2=NN(c3ccccc3)CS2)cc1`, for which the Potency result is “inactive”.
Regarding `Cc1c(Cl)cccc1-c1ccc(/C=C(\C#N)c2nc3ccccc3[nH]2)o1`, the Potency is 16.4 µM (active).
Regarding `O=C(Cn1nc2c(cc1=O)CCCC2)NCc1ccc(Cl)cc1`, the Potency is 16.4 µM (active).
The figure for `CC1(C)CCN2CCC(C)(C)c3c(O)ccc1c32` is 14 µM (active); for `O=C(O)Cc1sc(NC2CCCCC2)nc1-c1ccc(Cl)cc1` it is “inactive”.
Turning to `CN(C)c1ccc(/C=C/c2cnnc3ccccc23)cc1`, the Potency was 20.6 µM (active).
Take `C[n+]1ccc(/C=C/c2c[nH]c3ccc(F)cc23)cc1`: the Potency was 8.2 µM (active).
The entry for `COc1cc(OC)c(C2Nc3cccc4cccc(c34)N2)c(OC)c1` is “inactive”; for `COCCNC(=S)NN=C1CCCCCC1` it is “inactive”.
As to `N#CC1=C(N)Oc2ccc3ccc(O)cc3c2C1c1ccsc1` (stereo not given), the Potency entry is “inactive”.
For the compound `COC(=O)c1sc2cc([N+](=O)[O-])cc(SCC(C)C)c2c1N`, the Potency was 11.6 µM (active).
As for `COc1ccc(C2C(C#N)=C(N)Oc3c2ccc2cccnc32)cc1OC` (stereo not given), the Potency was 3.53 µM (active).
Take `CCN(CC)c1nc2ccccc2nc1C(C#N)C(=O)NCCc1ccccc1` (stereo not given): the Potency was 7.31 µM (active).
As to `CCn1c2ccccc2c2cc(NC(=O)CNCc3ccccc3OC)ccc21`, the Potency is 4.98 µM (active).
With `Nc1c(C(=O)Nc2ccc(S(=O)(=O)N3CCCC3)cc2)sc2nc3ccc(OC(F)(F)F)cc3cc12`, the Potency is 23.1 µM (active).
The figure for `COc1ccc(NC(=O)C2(C)Cc3c(-c4cccc(C(N)=O)c4)ccnc3O2)cc1` (stereo not given) is 6.27 µM (active); for `Cc1cccc2cc3c(N)c(C(=O)N4CCCc5ccccc54)sc3nc12` it is 20.6 µM (active); for `O=C(Nc1cc(Cl)ccc1-n1cncn1)c1ccc([N+](=O)[O-])s1` it is 14 µM (active).
For `CCc1ccc(-c2cc(C(F)(F)F)n3nc(C(=O)Nc4cnn(Cc5ccc(C)cc5)c4)cc3n2)s1`, the Potency was 16.4 µM (active).
Turning to `CN(C)c1ccc(/C=C2/C[N+](C)(C)C/C(=C/c3ccc(N(C)C)cc3)C2=O)cc1`, the Potency was 7.31 µM (active).
The figure for `N#Cc1c(C(F)(F)F)cc(-c2ccccc2)nc1SCc1nc(N)nc(N2CCOCC2)n1` is 16.4 µM (active); for `CC(=O)/C(N=Nc1cc(C)ccc1O)=C(\C)O` it is 16.4 µM (active).
As for `O=C1NC(=Nc2ccccc2Cl)S/C1=C\c1cc([N+](=O)[O-])ccc1O`, the Potency entry was “inactive”.
In the case of `CN(C)c1ccc(/C=C/c2ccnc3ccc(I)cc23)cc1`, the Potency was 6.51 µM (active).
As to `CCCn1c(CN2CCN(C(=O)OCC)CC2)nc2cc(NC(=O)C(C)C)ccc21`, the Potency was 12.5 µM (active).
Take `COc1ccc(NC(=O)C2(C)Cc3c(-c4cccc(C(N)=O)c4)ccnc3O2)cn1` (stereo not given): the Potency is 12.5 µM (active).
The result for `COc1cc2c3nnc(-c4ccc(F)cc4)c-3cn(Cc3ccccc3F)c2cc1OC` reads 16.4 µM (active); that for `CCCC(=O)Nc1nc2ccc(NC(=O)c3ccccc3F)cc2s1`, 4.44 µM (active); that for `C=C1C(=O)O[C@H]2C1CC[C@@](C)(O)C13C=CC(C)(C21)C1(C3)C(=O)O[C@@H]2C3C(C)=CCC3[C@](C)(O)C[C@H](OC(C)=O)C21` (stereo not given in full), 17.7 µM (active).
The figure for `Cc1ccc(/C=N/NC(=O)c2cc(-c3ccccc3)nc3ccccc23)o1` is 14 µM (active).
As for `N#Cc1cc2ccccc2nc1SCc1ccccn1`, the Potency was 16.4 µM (active).
The figure for `O=C1CC(c2cc(F)ccc2F)c2cc3c(cc2N1)CCC3` (stereo not given) is 3.14 µM (active); for `N#CCSc1ccccc1NC(=O)CN1C(=O)NC(CCc2ccccc2)C1=O` (stereo not given) it is “inactive”.
Consider `Cc1cc(C)c2cc3c(N)c(C(=O)Nc4c(C)[nH]c(=O)[nH]c4=O)sc3nc2c1`, for which the Potency is 18.4 µM (active).
Regarding `COc1cc(/C=C(/C#N)c2nc3ccccc3[nH]2)ccc1OCC(=O)Nc1ccccc1C(C)C`, the Potency was 13 µM (active).
As to `Nc1ccc2nc(-c3ccccc3)c(-c3ccccc3)nc2c1`, the Potency result was “inactive”.
The entry for `COc1cc(CNCCSc2nnnn2C)ccc1OCc1c(F)cccc1Cl` is “inactive”; for `COc1cc(/C=C/C(=O)c2ccc3c(c2)OCCO3)cc(Br)c1OCC(=O)N(C)C` it is 14 µM (active).
For `O=C1Nc2ccc(Br)cc2C12NNc1ccccc1O2` (stereo not given), the Potency was 14 µM (active).
The figure for `O=C(N/N=C/c1ccc(Cl)cc1)c1cc2c(s1)-c1ccccc1CC2` is 5.59 µM (active); for `COC(=O)c1ccc(Oc2cc(C)nc(SC)n2)cc1` it is 2.8 µM (active).
The figure for `CCN1C(=O)/C(=C/C=C2\N(CC)c3cc(S(=O)(=O)N(C)C)ccc3N2c2ccccc2)SC1=S` is 6.27 µM (active); for `COc1ccc(C(=O)C(C)[n+]2ccc(C)c3ccccc32)cc1[N+](=O)[O-]` (stereo not given) it is “inactive”.
With `CCCN1CCC(=NNc2ccc(S(=O)(=O)N3CCOCC3)cc2[N+](=O)[O-])CC1`, the Potency is 3.96 µM (active).
In the case of `O=C(Cc1n[nH]c(=O)c2ccccc12)OCC(=O)c1ccc2c(c1)OCCO2`, the Potency is 2.8 µM (active).
On to `Cc1ccnc(N/C=C(\C#N)c2nc(-c3cccc(Br)c3)cs2)c1`, for which the Potency is 15.8 µM (active).
Regarding `Cc1ccnc(NC(=S)NC(=O)/C=C/c2ccco2)c1`, the Potency is 11.2 µM (active).
